Results filed as inconclusive are left out. A number with no mark means an inactive call. Active and inactive are the calls of the source. Calls come from the whole dose curve; as a rule, active = well fitted curve in the direction sought with a large enough effect; inconclusive = small, poorly fitted or top-dose-only effect, or another doubt; inactive = no such curve, though single readings can be large; an effect the other way counts as inactive or inconclusive. Where a SMILES comes first, the peptide text is derived from it.

Here are results for 27 compounds from PubChem BioAssay (NCATS).

Assay [1] in a line: Primary qHTS for inhibitors of nuclear receptor binding SET domain protein 2 (NSD2) in an isogenic RCH-ACV NSD2 p.E1099K mutant (9B) (AID 1645876).
A short description of assay [2]: Primary qHTS for inhibitors of nuclear receptor binding SET domain protein 2 (NSD2) in an RCH-ACV wild type WT cells (2C) (AID 1645877). On the technique in general: Quantitative high-throughput screening tests each substance at several concentrations.
% is set by controls: 0 for no effect and ±100 for the full control effect.
Note: nearly all actives have a fitted effect of over 70% in size.

Turning to `COc1cc(C[C@H]2COC(=O)[C@@H]2Cc2ccc(O)c(OC)c2)ccc1O`, the Potency result in assay [1] and in assay [2] was “inactive” each time.
For the compound `C=C1C2(CCC(=O)OC2(C)C)CC(OC(=O)/C(C)=C/C)C2(C)C13OC14C(=O)OC(C)(C(=O)C12C(=O)OC4C)C3OC(C)=O` (centres undefined), the Potency entry in assay [1] and in assay [2] was “inactive” throughout.
Regarding `CC1(C)C(O)CCC2(C)C1C(O)C=C1COC(=O)C12O` (centres undefined), the Potency entry in assay [1] and in assay [2] was “inactive” each time.
Consider `COC(=O)C1=CO[C@@H](O[C@@H]2O[C@H](CO[C@@H]3O[C@H](COC(=O)/C=C/c4ccc(O)cc4)[C@@H](O)[C@H](O)[C@H]3O)[C@@H](O)[C@H](O)[C@H]2O)[C@@H]2C(CO)=CC[C@H]12`, for which the Potency entry in assay [1] and in assay [2] was “inactive” in each case.
For the compound `CCCC(N[C@@H](C)C(=O)N1[C@H](C(=O)O)C[C@@H]2CCCC[C@@H]21)C(=O)OCC` (some centres undefined), the Potency entry in assay [1] and in assay [2] was “inactive” in each case.
Regarding `COC1CC(=O)CCC(C)OC(=O)CC1O` (centres undefined), the Potency result in assay [1] and in assay [2] was “inactive” in each case.
Turning to `CC1=C2[C@@H]([C@H](C)CC[C@H]2/C=C(\C)C(=O)O)[C@H](O)C1`, the Potency result in assay [1] and in assay [2] was “inactive” in each case.
In the case of `C[C@@H]1O[C@@H](O[C@H]2[C@H](O[C@H]3CO[C@@H](O[C@H]4CC[C@@]5(C)C(CC[C@]6(C)C5CC[C@]57OC[C@@]8(CC[C@](C)(CO)CC85)[C@H](O)C[C@]76C)C4(C)C)[C@H](O[C@@H]4O[C@H](CO)[C@@H](O)[C@H](O)[C@H]4O)[C@H]3O)O[C@H](CO)[C@@H](O)[C@@H]2O)[C@H](O)[C@H](O)[C@H]1O` (some centres undefined), the outcome in assay [1] and in assay [2] was “inactive [at 9.23 µM]” throughout.
Consider `C/C=C(\C)C(=O)O[C@@H](C)[C@H]1CC[C@]2(O)C3CCC4C[C@@H](OC5CC(OC)C(OC6CC(OC)C(OC7CC(OC)C(OC8OC(C)C(OC9OC(CO)C(O)C(O)C9O)C(OC)C8O)C(C)O7)C(C)O6)C(C)O5)CC[C@]4(C)C3[C@H](O)[C@@H](O)[C@]12C` (some centres undefined), for which, in assay [1], the activity change, negative = viability loss was -6.35% [at 9.23 µM]. For the same compound, the activity change, negative = cell killing in assay [2] is -1.09% [at 9.23 µM].
`CC(C)(OC1OC(CO)C(O)C(O)C1O)C1CCC(O)(CO)C2CC(O)C(C)(O)C2C1` (centres undefined): the Potency entry in assay [1] and in assay [2] was “inactive” throughout.
As to `CC(/C=C/C1(O)C(C)(C)CC(O)CC1(C)O)OC1OC(CO)C(O)C(O)C1O` (centres undefined), the Potency entry in assay [1] and in assay [2] was “inactive” each time.
Turning to `C=CCc1ccc(O[C@@H]2O[C@H](CO)[C@@H](O)[C@H](O)[C@H]2O)c(OC)c1`, the Potency result in assay [1] and in assay [2] was “inactive” each time.
Turning to `COc1cc(/C=C/CO)ccc1O[C@@H]1O[C@H](CO)[C@@H](O)[C@H](O)[C@H]1O`, the Potency result in assay [1] and in assay [2] was “inactive” in each case.
On to `C[C@@H](O)[C@H](N)C(=O)N1CCC[C@H]1C(=O)N1CCC[C@H]1C(=O)N[C@H](C(N)=O)[C@@H](C)O` (H-TPPT-NH2), for which the activity change, negative = viability loss in assay [1] was 0.764% [at 9.23 µM]. Further, in assay [2], the activity change, negative = cell killing was -0.759% [at 9.23 µM].
`C[C@@H]1CC[C@]2(C(=O)O[C@@H]3O[C@H](CO)[C@@H](O)[C@H](O)[C@H]3O)CC[C@]3(C)C(=CCC4[C@@]5(C)C[C@@H](O)[C@H](O)C(C)(C)C5CC[C@]43C)C2[C@]1(C)O` (some centres undefined): the Potency result in assay [1] and in assay [2] was “inactive” in each case.
`CC(=O)N[C@H]1CCN(c2ccc(C3=NOC(CN[S+](=O)([O-])C(C)C)C3)cc2F)C1` (some centres undefined): the Potency entry in assay [1] and in assay [2] was “inactive” throughout.
`CC(/C=C/C1(O)C(C)CC(O)CC1(C)C)OC1OC(CO)C(O)C(O)C1O` (centres undefined): the Potency entry in assay [1] and in assay [2] was “inactive” in each case.
In the case of `CC(=O)O[C@H]1CC[C@@]2(CI)C(=CC[C@@H]3[C@@H]2CC[C@]2(C)[C@@H]([C@H](C)CCCC(C)C)CC[C@@H]32)C1`, the activity change, negative = viability loss in assay [1] was -4.5% [at 9.23 µM]. Also, in assay [2], the activity change, negative = cell killing was -14% [at 9.23 µM].
On to `COc1c2c(c(C)c3c1C(=O)OC3)OC1(C)CC(O)C3(O)C(C)(C)OC(=O)CCC3(C)C1C2` (centres undefined), for which the Potency result in assay [1] and in assay [2] was “inactive” in each case.
Take `CN1C(=O)N[C@@H](Cc2c[nH]c3c(Cl)cccc23)C1=O`: the Potency result in assay [1] and in assay [2] was “inactive” throughout.
`O=C(O)CCc1cccc(O[C@@H]2O[C@H](CO)[C@@H](O)[C@H](O)[C@H]2O)c1O`: the Potency result in assay [1] and in assay [2] was “inactive” throughout.
For `CC1OC(OC2C(C)OC(OC3C(OC(=O)/C=C/c4ccc(O)cc4)C(CO)OC(OC4(COC(=O)/C=C/c5ccc(O)cc5)OC(CO)C(O)C4O)C3OC3OCC(O)(CO)C3O)C(O)C2O)C(O)C(O)C1O` (centres undefined), the activity change, negative = viability loss in assay [1] was -6.92% [at 9.23 µM]. Moreover, the activity change, negative = cell killing in assay [2] was -11.9% [at 9.23 µM].
For `C=C1[C@H]2[C@H](O[C@@H]3O[C@H](COC(=O)/C=C/c4cc(OC)c(O)c(OC)c4)[C@@H](O)[C@H](O)[C@H]3O)OC=C(C(=O)O)[C@H]2C[C@@H]1O`, the Potency entry in assay [1] and in assay [2] was “inactive” each time.
Turning to `COc1ccc([C@H]2Cc3cccc(O)c3C(=O)O2)cc1`, the Potency result in assay [1] and in assay [2] was “inactive” throughout.
For `COC(=O)[C@H](OC(C)=O)[C@H]1C(C)(C)C(=O)[C@H]2CC3=C4CC(=O)O[C@@H](c5ccoc5)[C@]4(C)CCC3[C@@]1(C)C2=O` (some centres undefined), the Potency result in assay [1] and in assay [2] was “inactive” in each case.
Take `CC1CCC2C(C(=O)O)=CC3CC(C)(C)CC132` (centres undefined): the Potency result in assay [1] and in assay [2] was “inactive” in each case.
Regarding `COc1cc(O[C@@H]2O[C@H](CO)[C@@H](O)[C@H](O)[C@H]2O)c(CCC(=O)OC[C@H]2O[C@@H](Oc3cc(OC)c(C4OC(=O)C(C)(O)C4O)cc3CCC(=O)O)[C@H](O)[C@@H](O)[C@@H]2O)cc1C1OC(=O)C(C)(O)C1O` (some centres undefined), in assay [1], the activity change, negative = viability loss is -2.96% [at 9.23 µM]. Also, the activity change, negative = cell killing in assay [2] was -6.02% [at 9.23 µM].
